High-throughput results deposited in PubChem BioAssay by several laboratories.
In the library only some 2.7% were active in any assay of this set; here they are far more common.
MsrA act: activates bovine MsrA enzyme. purified bovine MsrA, absorbance read-out. activation, % at 10.6 µM. 360,000 tested, 0.3% active. AID 602163; in the data active = activation above about 7.5%
MsrA inh: inhibitors of bovine MsrA. purified bovine MsrA, absorbance read-out. inhibition, % at 15.5 µM. 360,000 tested, 0.75% active. AID 651718; in the data active = inhibition above about 4.5%
NadD block: blocks S. aureus nicotinate mononucleotide adenylyltransferase | purified NadD enzyme, colorimetric absorbance read-out | AID 602399 | 360,000 tested, 0.78% active | inhibition, % at 20 µM; in the data active = inhibition above about 26%
rCAG RNA binder: r(CAG) repeat RNA binding. inhibition, % at 3 µM. AID 651821. TO-PRO-1 dye displacement fluorescence. 370,000 tested, 1.3% active;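 active = inhibition above the plate cutoff, the mean of all test compounds on that plate plus 3 SD, cut at about 35% in these data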;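 also: higher means more dye released from RNA so lower well fluorescence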
MsrA act confirm: bovine methionine sulfoxide reductase A activation confirmed; shares compounds with MsrA act; purified bovine MsrA, absorbance read-out; activation, % at 10.6 µM; 1,000 tested, 12% active; AID 602270; in the data active = activation above about 4%;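 also: enzyme coupled to thioredoxin and thioredoxin reductase with NADPH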
Of the large screens only hits and unclear results are named; the others gave an inactive call (follow-up assays come after a bar, where shown).

COc1cccc(C(O)c2nc(-c3cnn(C)c3)cs2)c1 (centres undefined)	none
c1ccc(Sc2nc(N3CCCCC3)nc(N3CCCCC3)n2)nc1	MsrA act 9.3 | MsrA act confirm inactive
COc1cc(/C=C(\C#N)C(=O)NCC2CCCO2)ccc1O (centres undefined)	none
CCCN(CCC)Cc1cc(=O)oc2cc(C)cc(C)c12	none
COc1ccc(S(=O)(=O)Nc2cc(C)c(O)c(S(=O)(=O)c3ccccc3)c2)cc1	MsrA act 9.3 | MsrA act confirm inactive
CCn1c(C(=O)O)c(CC(=O)Nc2ccccc2OC)c2ccccc21	none
Cc1cc(C)cc(NC(=O)N2CCC(c3nc4ccc(Cl)cc4[nH]3)CC2)c1	none (no result: MsrA act, MsrA inh, NadD block)
Cc1noc(C)c1COc1ccccc1C(=O)NCCc1ccc(S(N)(=O)=O)cc1	MsrA act 7.8 | MsrA act confirm inactive
C(=Nc1ccc(N2CCOCC2)cc1)c1c[nH]c2ccccc12	MsrA act 12 | MsrA act confirm inactive
O=C(CSc1nnc(-c2ccncc2)n1Cc1ccccc1)NC1CCCc2ccccc21 (centres undefined)	none
O=S(=O)(NC1=NCCCCC1)c1ccc2ccccc2c1	MsrA act 9.0 | MsrA act confirm inactive
O=C(O)CCC(=O)c1ccc(C2CCCCCC2)cc1	MsrA act 13.1 | MsrA act confirm inactive
O=C1c2ccccc2-c2nnc(-c3ccccc3)cc21	MsrA act 9.4 | MsrA act confirm 4.0
CCN(C(=O)COC(=O)CCC(=O)c1ccc(Cl)cc1)c1c(N)n(Cc2ccccc2)c(=O)[nH]c1=O	MsrA act 7.7 | MsrA act confirm inactive
COc1ccc(/C(O)=C2/C(=O)C(=O)N(CCN(C)C)C2c2ccccc2)cc1Cl (centres undefined)	none
CC[n+]1ccc(C[n+]2ccccc2)c2ccccc21	MsrA act 11 | MsrA act confirm inactive
O=C1C=CC(n2cc(F)c(=O)[nH]c2=O)O1 (centres undefined)	none
CC(C)CN1C(=O)C[C@@]2(C(=O)N(C)c3ccc(NS(=O)(=O)C4CC4)cc32)C1c1ccccc1 (some centres undefined)	none (no result: MsrA act, MsrA inh, NadD block)
Cc1ccc(N=Nc2cc(C)ccc2O)c(C)c1	MsrA act 10.5 | MsrA act confirm inactive
COc1cc([C@@H]2CC=C(C(=O)O)[C@H](c3ccccc3)N2S(=O)(=O)c2ccc(C)cc2)cc(OC)c1OC	none
O=C(NCc1ccccc1)c1ccc(NC(=O)C2CCCO2)cc1 (centres undefined)	none
Cc1nc2ccc(NS(=O)(=O)c3ccc(F)cc3F)cc2s1	none
CCN(CCCNC(=O)CCn1c(=S)[nH]c2cc3c(cc2c1=O)OCO3)c1cccc(C)c1	MsrA act 8.1 | MsrA act confirm inactive
CCOC(=O)c1c2c(n(-c3ccc(OC)cc3)c1C)C(=O)C(=O)c1ccccc1-2	MsrA act 7.7 (no result: MsrA inh, rCAG RNA binder) | MsrA act confirm 6.2
CCCCNc1ccc2c(c1)C1CC2CCN1C(=O)OCc1ccccc1 (centres undefined)	none
CC(/C=C1\SC(=O)N(CCCC(=O)O)C1=O)=C\c1ccccc1	none
O=C(NC1(C(F)(F)F)N=C2SCCN2C1=O)C1CCCCC1 (centres undefined)	MsrA act 7.8 | MsrA act confirm inactive
CN(CCN1CCc2ccccc2C1)Cc1nc(Cc2ccccc2F)no1	MsrA act 15 | MsrA act confirm inactive
Cc1cccc(N(CC(=O)NC2CCCC2)C(=O)CCCC(=O)Nc2ccccn2)c1	MsrA act 7.7 | MsrA act confirm inactive
COCCn1c2nc(=O)n(-c3ccccc3)c(=O)c-2nc2ccccc21	MsrA act 26 | MsrA act confirm 8.7
COCC(=O)Nc1cccc2ccccc12	MsrA act 10.9 | MsrA act confirm inactive
CC(C(=O)Nc1ccccc1Br)c1ccc([N+](=O)[O-])cc1 (centres undefined)	none
O=C(CC1N=C(Cc2ccccc2)NNC1=O)N/N=C/c1ccc([N+](=O)[O-])cc1 (centres undefined)	none
CC(C)(C)n1nnnc1C1c2ccccc2C(=O)N1CCc1c[nH]c2ccccc12 (centres undefined)	none
Cc1cccc(C)c1-n1nnnc1-c1nc2cc(Br)ccc2[nH]c1=O	MsrA act 8.0 | MsrA act confirm inactive
Cc1cccc(N2CCN(C3=NC(=O)C(=C4CCCCC4)S3)CC2)c1	MsrA act 8.0 | MsrA act confirm inactive
Cc1cccc(N=C2NC(=O)c3cc([N+](=O)[O-])ccc32)c1	MsrA act 7.8 | MsrA act confirm inactive
O=c1ccsn1Cc1ccccc1	MsrA act 18 | MsrA act confirm 5.6
CC(C)C[C@H]1CN(CCCC[C@@H]2CNC(=O)C(=O)N2Cc2ccccc2)C(=O)C(=O)N1CCc1ccccc1	none
O=C(CN1CCN(c2nc(-c3ccccc3)cs2)CC1)Nc1ccc(Cl)cc1	none (no result: MsrA act, MsrA inh, NadD block)
